The sample as a whole holds a higher share of hits than the screen did.
Ba CapD inh – CapD enzyme inhibition. AID 492967. purified CapD enzyme, fluorescence intensity read-out; hits give low values. z-score (no concentration beside the values). hit rate 0.23% among 140,000; in the data active means z-score mostly below about -2.9, no sharp cut-off; inactive means mostly above about -1.9
* hit, by the source's call; i = inactive.

SMILES	Ba CapD inh
CCN(CC)C(=O)/C=C\c1cn(-c2ccccc2)nc1-c1ccc(OC)cc1	3.75
O=C(NN1S(=O)(=O)c2ccccc2S1(=O)=O)c1cscn1	-5.99*
N=C1S/C(=C/c2ccc(-c3ccccc3[N+](=O)[O-])o2)C(=O)N1c1nonc1N	-1.46
Cc1cc(C)n(-c2ccc(N=NC3=C(O)CCCC3=O)cc2)n1	-4.44*
CCN(CC)c1ncnc2sc3c(c12)CCCC3	-0.165
COc1ccc2oc(/C=C/N(C)C)c(C(=O)c3ccc(Br)cc3)c2c1	-3.27*
CCOC(=O)c1c(C)cc(C)[nH]c1=O	16.5
Cc1c(C(=O)NCCN2CCOCC2)sc2nc3n(c(=O)c12)CCCC3	0.345
CCCCN(CC)Cc1ccc(CNC(=S)Nc2cccc(F)c2)o1	0.485
CC(C)n1c(C2CC(=O)N(c3ccccc3)C2)nc2ccccc21 (configuration not stated)	0.58
CC(C)(C)c1ccc(C(=O)N/C(=C/c2cccs2)C(=O)N2CCOCC2)cc1	0.76
CC1CC(C)CN(C(=O)c2c[nH]c3ccc(S(=O)(=O)N(C)c4ccc(Br)cc4)cc3c2=O)C1 (configuration not stated)	0.85
Oc1ccccc1C=Nc1ccc(Oc2ccccc2)cc1	-1.73
C=C(C)Cn1c(CCNC(=O)c2cc(OC)c(OC)c(OC)c2)nc2ccccc21	0.8
Cc1cc(C)nc(N2CCN(C(=O)c3cccs3)CC2)n1	-0.2
CC(Sc1nc2ccccc2s1)C(=O)O (configuration not stated)	0.095
CC(=O)N(C(C)=O)c1ncnc2sc3c(c12)CCCC3	-5.36*
C/C(C=Nc1ccccc1)=C\Nc1ccccc1	-4.98*
O=c1oc(-c2c(Cl)cccc2Cl)ns1	0.155
COc1ccc(NC(=O)CCCN2C(=O)/C(=C\c3ccco3)SC2=S)cc1	-0.315
CN(C)c1ccc(C(Nc2nccs2)c2ccc3cccnc3c2O)cc1 (configuration not stated)	i
Cn1nc(-c2ccccc2)c(C#N)c1Sc1cccc(C(F)(F)F)c1	-0.105
O=C(O)CN1C(=O)/C(=C\c2cc(Cl)cc(Br)c2O)SC1=S	-2.3
CC(=O)Nc1ccc(N/C=C/C(=O)c2ccco2)cc1	-5.83*
N=C1S/C(=C/c2ccc(-c3cccc(C(=O)O)c3)o2)C(=O)N1c1nonc1N	-6.1*
SMILES	Ba CapD inh
CSC1=NC(C)(C)CC12C=CC(=O)C(C)=C2 (configuration not stated)	0.275
O=C1CCCC2=C1C(c1ccc(Cl)cc1)Nc1ccccc1N2 (configuration not stated)	-2.63
CCCCOc1ccc(C2C=C(Nc3ccc(F)cc3)C(=O)N2c2ccc(F)cc2)cc1 (configuration not stated)	-0.075
CC(C)C(=O)O/N=C(\N)c1ccccc1	0.02
CC(=O)SC(CC(=O)O)c1nc2ccccc2s1 (configuration not stated)	-5.55*
CCOC(=O)c1c(NC(C)=O)nc(SC)n1Cc1ccco1	-11*
O=C(O)c1c[nH]c2ccc(S(=O)(=O)N3CCCC3)cc2c1=O	-0.35
COC(=O)C1=C(C(=O)OC)SC2(S1)C(C(=O)OC)=C(C(=O)OC)SC1=C2c2ccccc2N(C(=O)C(C)C)C1(C)C	-0.445
O=C1C2C3c4ccccc4C(c4ccccc43)C2C(=O)N1CNCc1ccccc1 (configuration not stated)	5.32
COc1cc(C=Nc2c(C)n(C)n(-c3ccccc3)c2=O)cc(OC)c1OC	-0.145
O=C1c2ccccc2-c2nn(-c3ccccc3)c(=O)c3ccc(N4CCCCC4)c1c23	0.07
C/C(=N\N1C(=O)c2ccccc2C1=O)C1C(=O)c2ccccc2C1=O	-0.46
COC(=O)c1ccc(C2Oc3ccc(Cl)cc3C3CC(c4ccc(OC)cc4)=NN32)cc1 (configuration not stated)	0.16
O=C(O)CSc1sc(=S)sc1SCC(=O)O	-4.99*
NS(=O)(=O)c1ccccc1NC(=O)NCc1ccc(F)cc1	-0.355
O=C(Cn1c(=O)c2cccn2c2ccccc21)N1CCCCC1	0.15
O=C(Cn1c(=S)[nH]c2ccccc21)c1ccc(-c2ccccc2)cc1	0.53
CCOC(=O)c1nc2ccccc2n(C(C)=O)c1=O	-6.62*
O=C(/C=C/c1ccco1)C1CC1	-3.09
CCOc1ccc(NC(=O)c2sc3nc4c(cc3c2N)C(=O)CC(C)(C)C4)cc1	-0.495
O=C(O)/C=C/C(=O)N1CCN(c2ncc(C(F)(F)F)cc2Cl)CC1	0.155
CC(=O)Oc1ccc(-n2c(C)cc(/C=C3\C(=O)NC(=S)N(c4ccc(C)cc4)C3=O)c2C)cc1	-0.56
O=C(c1ccccc1)C1C(=O)c2ccccc2C1=O	-2.4
Cc1ccc(COc2ccc3ccc(=O)oc3c2)cc1	54.4
Cn1c(=O)c(=O)n(C)c2cc(S(=O)(=O)CCC(=O)NCc3ccccc3)ccc21	5.29
SMILES	Ba CapD inh
Cc1cc(/C=C2\C(=O)NC(=S)N(c3ccc(Cl)cc3)C2=O)c(C)n1-c1cc(C(=O)O)cc(C(=O)O)c1	-6.24*
CCOC(=O)C1=C(N)OC2=C(C(=O)CC(C)(C)C2)C1c1ccc(OC)cc1 (configuration not stated)	0.005
CCOC(=O)c1ccc(-n2c(=S)sc3c2nc(SC)n2c4ccccc4nc32)cc1	-0.115
O=c1oc(-c2cccs2)ns1	-8.91*
O=C1CSC(c2cccnc2)N1c1ccc(C(F)(F)F)cc1 (configuration not stated)	0.89
CCOc1ccc(N2C(=O)C(=O)/C(=C(/O)c3ccccc3)C2(O)C(=O)OC)cc1 (configuration not stated)	-1.18
CSc1ccc(/C=C2/NC(=O)NC2=O)cc1	13.3
COC(=O)C1=C(N)n2c(s/c(=C/c3ccncc3)c2=O)=C(C(=O)OC)C1c1ccncc1 (configuration not stated)	0.535
CC(=O)n1c(N)nc2ccccc21	-0.485
N#Cc1ccc(CSc2nc3ncccc3c(=O)n2Cc2ccccc2)cc1	-6.45*
O=C(NN=C(c1ccccc1)c1ccccc1)c1ccco1	-0.355
CN(C)c1ccc(CN2CCN(S(=O)(=O)c3ccccc3Cl)CC2)cc1	0.465
O=C(Nc1ccccc1)c1ccc(Br)cc1	-0.42
N#CC1(C#N)[C@H](C(N)=O)[C@H]1c1ccccc1	0.405
N#Cc1ccc(SCCO)c([N+](=O)[O-])c1	0
CC(=O)/C(=C/Nc1ccc(I)cc1)c1ccccc1	-1.33
CC(C)(C)c1ccc(/C=C2\CCCC(=C3SCCCS3)C2=O)c2c1OCO2	-1.48
CCOC(=O)c1c2ccc(O)cc2n2ccccc12	-1
Cc1ccc(NC(=O)c2sc(=S)n3c2[nH]c(=O)c2ccccc23)c(C)c1	-1.34
CCc1ccc(-n2c(=S)sc3c(=O)[nH]c(SCC4OCCO4)nc32)cc1	-1.52
Cn1c(=O)c2c(nc3n2CC(C24CC5CC(CC(C5)C2)C4)=NN3Cc2ccccc2)n(C)c1=O	-0.04
CCC(C)CNC(=O)c1ccc(OC)c(OC)c1 (configuration not stated)	0.42
O=C(CSc1c2c(nc3ccc(Cl)cc13)CCCC2)NCc1ccccn1	0.27
Cc1cccc(CN2C(=O)/C(=C\c3ccc(C(=O)NCc4cccnc4)cc3)Sc3ccccc32)c1	11.9
C=C1C(C(=O)N2CCCC2)C1C(=O)N1CCCC1 (configuration not stated)	0.35
SMILES	Ba CapD inh
CCN(CC)CC(=O)N1c2ccccc2Sc2ccc(C(F)(F)F)cc21	0.475
CC1Cc2ccccc2N1C(=O)c1cccc(C(=O)N2c3ccccc3CC2C)n1 (configuration not stated)	-0.45
N#CC1=C(N)NC(=S)C(C(N)=O)C1c1ccccc1 (configuration not stated)	-4.49*
O=C(O)CCCC(=O)Nc1cccc2ccccc12	0.33
Cc1ccc2c(=O)cc(-c3ccc(F)cc3)oc2c1	-0.205
COC(=O)C1=NNC2C(=O)N(c3ccc(C)c(C)c3)C(=O)C12 (configuration not stated)	0.055
